PubChem BioAssay AID1159580 (chemical genetic matrix, 2015)
About 2,000 (36%) of roughly 5,500 compounds were called active. Inconclusive results (about 18%) are left out. No stated cut-off is given here; in the data, active means normalized growth mostly below about 0.91 (no sharp cut-off); inconclusive means no clear call, values can overlap the other calls; inactive means mostly above about 0.92. Some of the results follow.

Test: chemical genetic growth profiling, strain panel (AID 1159580);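 further: tested at 20 µM; growth read once vehicle control cultures reached saturation at 30 °C; 1 = growth at the plate median or of vehicle wells; lower values mean less growth of the strain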
Settings: growth OD

Measured: normalized growth

CC(=O)[O][Hg][c]1ccccc1
active: S. cerevisiae deletion strains, locus YJR066W, strain TOR1, active compounds read low 0.00688 | S. cerevisiae deletion strains, locus YJR075W, strain HOC1, active compounds read low 0.0645 | S. cerevisiae deletion strains, locus YKL009W, strain mrt4, active compounds read low 0.0761 | S. cerevisiae deletion strains, locus YKL068W, active compounds read low 0.0552 | S. cerevisiae deletion strains, locus YKL085W, strain MDH1 (second series), active compounds read low 0.0536 | S. cerevisiae deletion strains, locus YKL085W, strain MDH1, active compounds read low 0.0536 | S. cerevisiae deletion strains, locus YKL160W, strain elf1, active compounds read low 0.0629 | S. cerevisiae deletion strains, locus YKL190W, strain CNB1, active compounds read low 0.0488 | S. cerevisiae deletion strains, locus YKR001C, strain vps1, active compounds read low 0.0636 | S. cerevisiae deletion strains, locus YKR026C, strain gcn3, active compounds read low 0.0658 | S. cerevisiae deletion strains, locus YKR091W, strain srl3, active compounds read low 0.0596 | S. cerevisiae deletion strains, locus YLL001W, strain dnm1, active compounds read low 0.0611 | S. cerevisiae deletion strains, locus YLL026W, active compounds read low 0.0582 | S. cerevisiae deletion strains, locus YLL041C, strain sdh2, active compounds read low 0.0595 | S. cerevisiae deletion strains, locus YLR027C, strain aat2, active compounds read low 0.0573 | S. cerevisiae deletion strains, locus YLR039C, strain RIC1, active compounds read low 0.0904 | S. cerevisiae deletion strains, locus YLR058C, strain SHM2, active compounds read low 0.0508 | S. cerevisiae deletion strains, locus YLR102C, strain apc9, active compounds read low 0.0618 | S. cerevisiae deletion strains, locus YLR113W, strain HOG1, active compounds read low 0.158 | S. cerevisiae deletion strains, locus YLR221C, strain rsa3, active compounds read low 0.0629 | S. cerevisiae deletion strains, locus YLR258W, strain gsy2, active compounds read low 0.0604 | S. cerevisiae deletion strains, locus YLR262C, strain YPT6 (second series), active compounds read low 0.0742 | S. cerevisiae deletion strains, locus YLR262C, strain YPT6, active compounds read low 0.103 | S. cerevisiae deletion strains, locus YLR268W, strain sec22, active compounds read low 0.0681 | S. cerevisiae deletion strains, locus YLR320W, strain mms22, active compounds read low 0.0826 | S. cerevisiae deletion strains, locus YLR330W, strain CHS5, active compounds read low 0.0544 | S. cerevisiae deletion strains, locus YLR342W, strain FKS1 (second series), active compounds read low 0.0755 | S. cerevisiae deletion strains, locus YLR342W, strain FKS1, active compounds read low 0.0633 | S. cerevisiae deletion strains, locus YLR357W, strain rsc2, active compounds read low 0.127 | S. cerevisiae deletion strains, locus YLR370C, strain arc18, active compounds read low 0.0626 | S. cerevisiae deletion strains, locus YLR371W, strain rom2, active compounds read low 0.0637 | S. cerevisiae deletion strains, locus YLR384C, strain iki3, active compounds read low 0.0624 | S. cerevisiae deletion strains, locus YLR418C, strain cdc73, active compounds read low 0.0951 | S. cerevisiae deletion strains, locus YML016C, strain PPZ1, active compounds read low 0.0524 | S. cerevisiae deletion strains, locus YML032C, strain rad52, active compounds read low 0.0836 | S. cerevisiae deletion strains, locus YML120C, strain ndi1, active compounds read low 0.0619 | S. cerevisiae deletion strains, locus YML124C, strain tub3, active compounds read low 0.0593 | S. cerevisiae deletion strains, locus YMR058W, strain fet3, active compounds read low 0.0602 | S. cerevisiae deletion strains, locus YMR078C, strain ctf18, active compounds read low 0.0736 | S. cerevisiae deletion strains, locus YMR125W, strain sto1, active compounds read low 0.0779 | S. cerevisiae deletion strains, locus YMR129W, active compounds read low 0.0611 | S. cerevisiae deletion strains, locus YMR205C, strain PFK2, active compounds read low 0.0858 | S. cerevisiae deletion strains, locus YMR223W, strain ubp8, active compounds read low 0.0679 | S. cerevisiae deletion strains, locus YMR231W, strain pep5, active compounds read low 0.0683 | S. cerevisiae deletion strains, locus YMR263W, strain SAP30, active compounds read low 0.0622 | S. cerevisiae deletion strains, locus YMR307W, strain GAS1, active compounds read low 0.119 | S. cerevisiae deletion strains, locus YNL067W, strain RPL9B, active compounds read low 0.0529 | S. cerevisiae deletion strains, locus YNL071W, strain lat1, active compounds read low 0.0614 | S. cerevisiae deletion strains, locus YNL128W, strain TEP1, active compounds read low 0.0633 | S. cerevisiae deletion strains, locus YNL153C, strain GIM3, active compounds read low 0.0495 | S. cerevisiae deletion strains, locus YNL183C, strain NPR1, active compounds read low -0.000716 | S. cerevisiae deletion strains, locus YNL209W, strain ssb2, active compounds read low 0.0586 | S. cerevisiae deletion strains, locus YNL233W, strain BNI4, active compounds read low 0.0544 | S. cerevisiae deletion strains, locus YNL248C, strain rpa49, active compounds read low 0.0785 | S. cerevisiae deletion strains, locus YNL250W, strain rad50, active compounds read low 0.0635 | S. cerevisiae deletion strains, locus YNL271C, strain bni1, active compounds read low 0.0615 | S. cerevisiae deletion strains, locus YNL298W, strain CLA4, active compounds read low 0.0614 | S. cerevisiae deletion strains, locus YNL307C, strain MCK1, active compounds read low 0.0689 | S. cerevisiae deletion strains, locus YNL322C, strain KRE1 (second series), active compounds read low 0.0671 | S. cerevisiae deletion strains, locus YNL322C, strain KRE1, active compounds read low 0.0528 | S. cerevisiae deletion strains, locus YNR049C, strain mso1, active compounds read low 0.0595 | S. cerevisiae deletion strains, locus YNR052C, strain pop2, active compounds read low 0.0629 | S. cerevisiae deletion strains, locus YOL006C, strain TOP1, active compounds read low 0.102 | S. cerevisiae deletion strains, locus YOL147C, strain pex11, active compounds read low 0.058 | S. cerevisiae deletion strains, locus YOR001W, strain rrp6, active compounds read low 0.0684 | S. cerevisiae deletion strains, locus YOR061W, strain CKA2, active compounds read low 0.0465 | S. cerevisiae deletion strains, locus YOR069W, strain VPS5, active compounds read low 0.0482 | S. cerevisiae deletion strains, locus YOR070C, strain gyp1, active compounds read low 0.0606 | S. cerevisiae deletion strains, locus YOR080W, strain dia2, active compounds read low 0.0661 | S. cerevisiae deletion strains, locus YOR083W, strain WHI5, active compounds read low 0.0628 | S. cerevisiae deletion strains, locus YOR106W, strain vam3, active compounds read low 0.0631 | S. cerevisiae deletion strains, locus YOR136W, strain idh2, active compounds read low 0.0713 | S. cerevisiae deletion strains, locus YOR144C, strain elg1, active compounds read low 0.0581 | S. cerevisiae deletion strains, locus YOR184W, strain ser1, active compounds read low 0.073 | S. cerevisiae deletion strains, locus YOR231W, strain MKK1, active compounds read low 0.132 | S. cerevisiae deletion strains, locus YOR265W, strain rbl2, active compounds read low 0.0563 | S. cerevisiae deletion strains, locus YOR270C, strain vph1, active compounds read low 0.0933 | S. cerevisiae deletion strains, locus YOR290C, strain snf2, active compounds read low 0.0699 | S. cerevisiae deletion strains, locus YOR316C, strain cot1, active compounds read low 0.0597 | S. cerevisiae deletion strains, locus YPL051W, strain arl3, active compounds read low 0.063 | S. cerevisiae deletion strains, locus YPL055C, strain LGE1, active compounds read low 0.076 | S. cerevisiae deletion strains, locus YPL078C, strain atp4, active compounds read low 0.0655 | S. cerevisiae deletion strains, locus YPL106C, strain sse1, active compounds read low 0.1 | S. cerevisiae deletion strains, locus YPL240C, strain hsp82, active compounds read low 0.0559 | S. cerevisiae deletion strains, locus YPL241C, strain CIN2, active compounds read low 0.0515 | S. cerevisiae deletion strains, locus YPL256C, strain CLN2, active compounds read low 0.132 | S. cerevisiae deletion strains, locus YPR119W, strain clb2, active compounds read low 0.0616 | S. cerevisiae deletion strains, locus YPR141C, strain kar3, active compounds read low 0.0673 | S. cerevisiae deletion strains, locus YPR163C, strain tif3, active compounds read low 0.0707 | S. cerevisiae deletion strains, locus YPR167C, strain met16, active compounds read low 0.0616 | S. cerevisiae deletion strains, strain wtn01, active compounds read low 0.0633 | S. cerevisiae strains, strain wild type, active compounds read low 0.0493
